Shown are actives, neighbours in structure and some others; about 12% of the full set was active somewhere.
JMJD2A Tudor: inhibitors of human JMJD2A Tudor domain; AlphaScreen JMJD2A-Tudor / H3K4me3 peptide binding; Potency, µM (top dose mostly 114 µM), inactives show at the highest dose activity change, negative = inhibition, most hits filed as inhibitors; 390,000 tested, 4.4% active; further: on the % scale 0 is the no-effect control and ±100 the full control effect; nearly all actives have a fitted effect of over 50% in size
Sfp inh: blocks B. subtilis Sfp PPTase activity; Potency, µM, for the others: largest response in the series, negative = inhibition, most hits filed as inhibitors; Biochemical Sfp PPTase activity, qHTS; AID 1490; 310,000 tested, 3.5% active; Q9F4F7;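 further: the enzyme is Sfp with the accession as filed and its product quenches rhodamine fluorescence; 0% = enzyme reaction without inhibitor and -100% = no enzyme wells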
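Step 1, compound plus 15 nM Sfp-PPTase, 15 min, room temperature. Step 2, add rhodamine-CoA (5 uM) and BHQ-2-YbbR (12.5 uM). Step 3, read 525/598 nm fluorescence at 0 and 30 min.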
G9a inh: blocks human histone lysine methyltransferase G9a; G9a H3K9 monomethylation, AlphaScreen, 2 h; Potency, µM (top dose mostly 102 µM), without a hit: top-dose activity, negative = inhibition, usual class: inhibitors; 350,000 tested, 8.8% active; Q96KQ7; further: on the % scale 0 is the no-effect control and ±100 the full control effect; nearly all actives have a fitted effect of over 75% in size
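Using a bead-based AlphaScreen, monomethylated H3K9 product from 2 h room-temperature reactions (G9a 20 nM, peptide 500 nM, SAM 20 uM) was detected with 0.5 ug/mL rabbit anti-H3K9me1 antibody.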
BAZ2B inh: BAZ2B (human) inhibition | AlphaScreen BAZ2B-H3K14Ac peptide displacement | Potency, µM (series often up to 114 µM), inactives show at the top dose activity change, negative = inhibition, most hits filed as inhibitors | 360,000 tested, 4.4% active | AID 504333; further: on the % scale 0 is the no-effect control and ±100 the full control effect; nearly all actives have a fitted effect of over 60% in size
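Protein-peptide AlphaScreen: BAZ2B 50 nM, b-H3K14Ac 50 nM, 1x PBS pH 7.4 + 0.01% Tween-20. Preincubation 30 min RT; cpd 30 min RT (top 110 uM); beads 20 min RT, light-protected.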
L3MBTL1 block: L3MBTL1 (human) inhibition; Q9Y468; AlphaScreen L3MBTL1–H3K9me1 peptide binding; Potency, µM (series often up to 57.1 µM), inactives show top-dose activity, negative = inhibition, most hits filed as inhibitors; 230,000 tested, 0.66% active; further: on the % scale 0 is the no-effect control and ±100 the full control effect; nearly all actives have a fitted effect of over 60% in size
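Displacement of a biotinylated histone H3(1-15) peptide monomethylated at Lys9 (75 nM) from L3MBTL1 (50 nM) was measured by AlphaScreen after a 30 min room-temperature compound incubation; cefsulodin titration served as intraplate control.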
HP1b chromo inh: HP1-beta chromodomain-methylated histone interaction inhibition | AlphaScreen HP1-beta / biotin-H3K9me3 peptide binding | 390,000 tested, 0.56% active | P83916 | Potency, µM (series often up to 114 µM), for the others: at the top dose activity change, negative = inhibition, usual class: inhibitors | AID 540317; further: nearly all actives have a fitted effect of over 70% in size
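AlphaScreen: HP1-beta (50 nM) preformed 30 min with biotin-H3(1-18)K9me3 peptide (50 nM) in PBS pH 7.4, 0.01% Tween-20. Compound added for 30 min at RT, then streptavidin donor/nickel chelate acceptor beads (10 ug/mL) for 30 min.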
* = called active by the depositor; ? = inconclusive; nt = no result shown; ! = a repeat was not active; [ ] = another dose, or the depositor's remark. The call rests on the fitted dose curve; in most records, active means well fitted curve in the direction sought with a large enough effect; inconclusive means small, poorly fitted or top-dose-only effect, or another doubt; inactive means no such curve, though single readings can be large; an effect the other way counts as inactive or inconclusive. Potency means the concentration at half of the fitted maximal effect.

SMILES	JMJD2A Tudor	Sfp inh	G9a inh	BAZ2B inh	L3MBTL1 block	HP1b chromo inh
Cc1sc2ccc3sccc3c2[n+]1C	20µM*	2.8µM*	3.5µM*	?	-7%	4%
CC1=C(C(=O)NCc2ccc(Cl)cc2)C2(CCCCC2)OC1=O	-12%	nt	-45%[59 µM]	2%	nt	17%
CC(C)NC(=O)N1CC[C@@]2(CCCN(C(=O)c3ccncc3)C2)C1	nt	0%	?	nt	nt	nt
O=C(Nc1ccc(-n2cccn2)cc1)C1CCN(Cc2ccccn2)CC1	22µM*	0%	35µM*	?	nt	21%
O=C(c1ccc2ccccc2c1)N1CCN(c2ccc(O)cc2)CC1	?	?	32µM*	-37%	-3%	?
O=C(N/N=C1\CC2CC=CC12)c1ccc(O)cc1 (stereo not drawn)	-7%	-15%	13%	nt	5%	22%
O=C1Nc2ccccc2Oc2cc(Oc3ccccc3)ccc21	50µM*	nt	?	45µM*	?	?
C[C@H]1C(=O)N(S(=O)(=O)c2ccccc2[N+](=O)[O-])[C@H]1c1ccc(-c2ccccc2)cc1	?	14%	nt	nt	nt	-5%
CCN1CCN(c2ccc(NC(=O)CCc3c(C)nc4c(-c5ccccc5)c(C)nn4c3C)cc2)CC1	?	7%	79µM*	-7%	-5%	-6%
CCOC(=O)c1sc2ncn(CC(=O)Nc3cc(C)cc(C)c3)c(=O)c2c1C	2%	nt	3%[59 µM]	5%	nt	34%
CN1CCN(c2ccnc(-c3cccc(NS(C)(=O)=O)c3)n2)CC1	nt	4%	nt	nt	nt	nt
O=C1COc2ccc(NC(=O)c3ccccc3C(=O)O)cc2N1	-9%	79µM*	?	-17%	nt	31%
O=C(NC(=S)Nc1ccc2[nH]c(=O)[nH]c2c1)c1ccccc1F	-13%	4%	nt	-4%	nt	30%
Oc1cccc(C(=S)N2CCCCC2)c1	-10%[11.4 µM]	22µM*	32µM*	-20%	-4%	-23%
Cc1ccc2c(c1)c(=O)c(C(=O)c1ccccc1)cn2Cc1ccccc1F	?	nt	-13%[59 µM]	?	nt	14%
Cc1ccc(C(=O)OCC(=O)c2ccc(CC(=O)N3CCOCC3)s2)cc1C	?	nt	?	50µM*	?	19%
COc1ccc(/C=C/C(=O)c2ccc([N+](=O)[O-])o2)cc1OC	-14%	nt	3%[12.7 µM]	2%	3%	38%
CN(C)c1ccc(N=Nc2ccccc2C(=O)OCC(=O)N2CCCCCC2)cc1	28µM*	-10%	8.9µM*	13µM*	?	18µM*
COC(=O)C1=C(Nc2ccccc2NC(=O)CCCC(=O)O)CSC1	-8%	79µM*	nt	-1%	nt	22%
CCCN1CCC(N(CCc2ccccc2)Cc2ccccc2)CC1	-16%	2%	-22%	-2%	-6%	21%
COc1ccccc1NC(=O)CSc1nc2c(oc3ccccc32)c(=O)n1Cc1ccco1	-8%	nt	4%[59 µM]	-2%	nt	15%
CC(C)/C=C1\CC/C(=C\c2ccc(N(C)C)cc2)C1=O	-4%	25%	20%	12%	?	41%
COc1ccc(-c2nc(SC(CC(=O)NCc3ccccc3)c3ccc(OC)c(OC)c3)n[nH]2)cc1 (stereo not drawn)	-19%	7%	45µM*	-20%	6%	15%
Cc1cc(NCc2ccccn2)ccc1Br	8.9µM*	-15%	25µM*	50µM*	-4%	-38%
CCC(CC)c1nnc(NC(=O)c2ccc3c(c2)OCO3)s1	-18%	45µM*	22µM*	-11%	nt	?
SMILES	JMJD2A Tudor	Sfp inh	G9a inh	BAZ2B inh	L3MBTL1 block	HP1b chromo inh
CC1=C(c2ccc(C)cc2)S(=O)(=O)NC1=NCCCN1CCN(c2ccccc2F)CC1	-6%	nt	-33%[59 µM]	2%	nt	45%
CCOC(=O)c1csc(-n2nc(C)cc2C(F)(F)F)n1	0%	9%	-4%	6%	nt	21%
COc1ccc(S(=O)(=O)NCc2cccn2Cc2cccc(C)c2)cc1OC	-27%	nt	-3%[12.7 µM]	?	nt	5%
CCCCn1c(=O)[nH]c2c(oc3ccccc32)c1=O	0%	1%	-2%	-6%	nt	27%
Cc1cc(=O)c2cc(C(=O)Nc3ccc(F)cc3)ccc2[nH]1	-7%	nt	-33%[59 µM]	-1%	nt	30%
COc1ccc(/C=N/NC(=O)c2cccnc2)cc1Cn1nc([N+](=O)[O-])c(Br)c1C	nt	3%	50µM*	-24%	-9%	nt
CN(C)c1ccnc(-c2cccc(NS(C)(=O)=O)c2)n1	nt	-9%	nt	nt	nt	nt
CCOc1cccc(-c2nnc3sc(-c4cc(OC)c(OC)c(OC)c4)nn23)c1	-17%	-12%	79µM*	10%	0%	14%
CC(C)(C)NC(=S)NCc1ccco1	-16%	3.5µM*	79µM*	-9%	-6%	-4%
COc1ccc(-n2c(Cc3cccn3C)nnc2SCC(=O)N2CCCC2)cc1	-21%	-20%	45µM*	-6%	-1%	39%
CC(C)C(NS(=O)(=O)c1ccc2c(c1)oc(=O)n2C)C(=O)N1CCN(c2cccc(Cl)c2)CC1 (stereo not drawn)	-12%	nt	11%[59 µM]	6%	nt	46%
CCOC(=O)c1[nH]c(=O)[nH]c1CSc1nc(C)cc(C)n1	1%	-22%	?	-10%	nt	63%
Cc1ccc(CSc2nc3ccc(NC(=O)COc4ccccc4)cc3s2)cc1	-16%	nt	-2%[59 µM]	-4%	nt	12%
CC1(C)Cc2c(sc3ncn4c(=S)[nH]nc4c23)CO1	?	45µM*	3.2µM*	8%	nt	?
C=CCn1c(C(C)NC(=O)c2ccccc2)n[nH]c1=S (stereo not drawn)	10µM*	9%	nt	-2%	-1%	18%

Source: PubChem (National Center for Advancing Translational Sciences (NCATS))
